Assay outcomes: PubChem BioAssay, National Center for Advancing Translational Sciences (NCATS)
An excerpt weighted towards active compounds, which were near 0.64% of everything screened.
EPAC2 ag: qHTS for Agonist of cAMP-regulated guanine nucleotide exchange factor 4 (EPAC2): primary screen. Rap guanine nucleotide exchange factor 4 (Homo sapiens), Q8WZA2. EPAC2 activation, biochemical qHTS; response scale: 100% = 6.5 mM cAMP response. Potency, µM (highest dose often 154 µM), most hits filed as activators. actives 0.079% (n = 360,000). AID 720711, 2013; note: nearly all actives have a fitted effect of over 50% in size
Target sequence (Q8WZA2 whole entry, looked up): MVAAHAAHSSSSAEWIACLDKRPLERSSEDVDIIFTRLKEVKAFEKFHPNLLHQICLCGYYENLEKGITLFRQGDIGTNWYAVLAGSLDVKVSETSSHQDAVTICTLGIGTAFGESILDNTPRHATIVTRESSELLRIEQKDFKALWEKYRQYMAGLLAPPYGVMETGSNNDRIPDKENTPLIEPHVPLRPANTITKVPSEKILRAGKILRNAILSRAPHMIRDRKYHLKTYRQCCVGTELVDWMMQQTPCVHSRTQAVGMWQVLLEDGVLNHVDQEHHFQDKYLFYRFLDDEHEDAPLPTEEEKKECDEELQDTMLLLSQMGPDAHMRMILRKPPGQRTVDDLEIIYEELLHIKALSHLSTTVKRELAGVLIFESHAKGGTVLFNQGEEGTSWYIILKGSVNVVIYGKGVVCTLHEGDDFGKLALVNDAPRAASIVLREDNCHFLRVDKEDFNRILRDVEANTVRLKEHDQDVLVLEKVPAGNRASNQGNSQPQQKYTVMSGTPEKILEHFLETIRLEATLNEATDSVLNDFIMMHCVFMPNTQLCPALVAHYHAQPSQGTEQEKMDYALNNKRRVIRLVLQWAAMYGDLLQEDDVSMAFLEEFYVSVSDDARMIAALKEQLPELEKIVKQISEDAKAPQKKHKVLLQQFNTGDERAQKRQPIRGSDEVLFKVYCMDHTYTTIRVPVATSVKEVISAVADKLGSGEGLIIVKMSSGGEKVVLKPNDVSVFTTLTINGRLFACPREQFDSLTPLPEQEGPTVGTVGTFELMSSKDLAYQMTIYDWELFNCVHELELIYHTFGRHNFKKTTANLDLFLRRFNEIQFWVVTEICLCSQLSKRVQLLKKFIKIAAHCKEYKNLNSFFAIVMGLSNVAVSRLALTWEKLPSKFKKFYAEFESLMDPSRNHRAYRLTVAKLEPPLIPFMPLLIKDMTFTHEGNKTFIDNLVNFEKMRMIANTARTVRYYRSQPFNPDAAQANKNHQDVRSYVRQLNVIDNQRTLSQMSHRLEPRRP
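Readout is BODIPY fluorescence (480 nm excitation, 540 nm emission), which falls as labeled GDP is exchanged off Rap1B. EPAC2 at 100 nM acted on 250 nM RAP1B-BODIPY-GDP with 50 uM GDP present.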
EPAC1 antagonist: qHTS for Antagonist of cAMP-regulated guanine nucleotide exchange factor 3 (EPAC1): primary screen; EPAC1 GEF assay, Rap1b-BODIPY-GDP exchange fluorescence; Rap guanine nucleotide exchange factor 3 (Homo sapiens), O95398; Potency, µM (titrated, usually from 115 µM), most hits filed as inhibitors; actives 0.14% (n = 360,000); note: nearly all actives have a fitted effect of over 50% in size
IL-2 act: qHTS of IL-2 Activators; actives 0.065% (n = 360,000); activation, % (series mostly up to about 46 µM); IL-2 activation reporter assay, cell-based qHTS; stimulated with anti-CD3/CD4/CD28 beads; in transgenic mouse T cells; in the data active = activation above about 50%; inconclusive = mostly about 30% to 49%
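Using fluorescent plate cytometry, EGFP and DsRed are detected in transgenic mouse T cells stimulated 18 h at 37 degrees C with antibody-coated beads after 60 min compound pretreatment.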
EPAC1 ag: qHTS for Agonist of cAMP-regulated guanine nucleotide exchange factor 3 (EPAC1): primary screen; Rap guanine nucleotide exchange factor 3 (Homo sapiens), O95398; EPAC1 agonist qHTS, biochemical assay; response scale: 100% = response to 6.5 mM cAMP; Potency, µM (series often up to 154 µM), actives largely listed as activators; actives 0.073% (n = 360,000); note: nearly all actives have a fitted effect of over 60% in size
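Multi-concentration qHTS readout: loss of Rap1B-bound BODIPY-GDP fluorescence driven by 100 nM EPAC1 with excess GDP (50 uM), monitored kinetically at room temperature; agonist response expressed relative to 6.5 mM cAMP.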
PKM2 act: qHTS Assay for Activators of Human Muscle isoform 2 Pyruvate Kinase. Potency, µM (highest dose often 57.5 µM), usual class: activators. Pyruvate kinase PKM (Homo sapiens), P14618. actives 0.34% (n = 260,000). purified PKM2, Kinase-Glo ATP luminescence, activation; response scale: 0% is enzyme alone, no compound; note: nearly all actives have a fitted effect of over 55% in size
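Purified hPK-M2 (>95%) run at intermediate activity with 0.1 mM ADP and 0.5 mM PEP in 50 mM imidazole pH 7.2, KCl, MgCl2; 1 h room temperature. ATP formed read by Kinase-Glo luminescence; normalized to uninhibited and no-enzyme controls.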
EPAC2 antag: qHTS for Antagonist of cAMP-regulated guanine nucleotide exchange factor 2 (EPAC2): primary screen; Rap guanine nucleotide exchange factor 4 (Homo sapiens), Q8WZA2; EPAC2 GEF exchange of Rap1B-BODIPY-GDP, fluorescence; Potency, µM (series often up to 114 µM), hits mostly inhibitors; actives 0.18% (n = 360,000); AID 720708, 2013; note: nearly all actives have a fitted effect of over 45% in size
Large screens that a line does not name were inactive. Unless noted, calls come from the whole dose curve; as a rule, active = well fitted curve in the direction sought with a large enough effect; inconclusive = small, poorly fitted or top-dose-only effect, or another doubt; inactive = no such curve, though single readings can be large; an effect the other way counts as inactive or inconclusive.

O=S(=O)(c1cccs1)N1CCN(Cc2nc3ccccc3s2)CC1	PKM2 act 22µM
N#Cc1cccc(NC(=O)CSc2ccc3c4c(cccc24)C(=O)c2ccccc2-3)c1	EPAC2 ag inconclusive, EPAC1 ag inconclusive
O=C(CCCOc1ccc(Br)cc1)NCCc1ccc(OC(F)F)cc1	none
COc1ccc(-c2cc(C(=O)N/N=C/c3cc(OC)c(OC)cc3OC)c3ccccc3n2)cc1	none (no result: PKM2 act)
CCOc1ccc(NC(=O)CSc2ncn[nH]2)c([N+](=O)[O-])c1	PKM2 act 16µM
CC(=O)Nc1ccc(NCc2cccs2)cc1	none
O=C1/C(=C/c2cccs2)CCC/C1=C\c1cccs1	none
CN1/C(=C\C=C(/C#N)C(=O)Nc2ccccc2F)C(C)(C)c2ccccc21	EPAC2 ag 100µM, EPAC1 ag inconclusive
CN(C)c1ccc(N/C(N)=N/c2nc(C(F)(F)F)cc(C(F)(F)F)n2)cc1	none
Oc1ccc2ccccc2c1-c1sc(Nc2ccccc2)n[n+]1-c1ccc(F)cc1	EPAC1 antagonist inconclusive, EPAC2 antag 50.1µM
CC(C)n1c(SCC(=O)Nc2ccccc2)nc2c1c(=O)[nH]c(=O)n2C	PKM2 act 8.9µM
Fc1ccc(-[n+]2nc(Nc3ccccc3)sc2-c2c3ccccc3cc3ccccc23)cc1	none
CC1CCCCC1NC(=O)COC(=O)c1c2c(nc3ccccc13)/C(=C\c1ccco1)CC2 (configuration not stated)	EPAC1 antagonist 35µM (no result: PKM2 act)
COc1ccc(CC(=O)OCC(=O)Nc2cccc(C(C)=O)c2)cc1OC	none (no result: PKM2 act)
CN(C)CCCN1C(=O)c2cccc3c(Br)ccc(c23)C1=O	none
CC(C)C[C@H]1COCCS(=O)(=O)N1Cc1cccc(Cl)c1	EPAC2 antag inconclusive (no result: PKM2 act)
Cc1ccc(C)c(NC(=O)CS(=O)(=O)c2c[nH]c3ccccc23)c1	none
N#CCCC1(CCC#N)c2ccccc2C(=O)c2ccccc21	none (no result: PKM2 act)
COc1ccc(CCN=Cc2ccccc2O)cc1OC	none
COc1cccc(CNC(=O)[C@H](C)NC(=O)C2CCN(S(=O)(=O)c3ccccc3)CC2)c1	none
Cc1cccc(NC(=O)CS(=O)(=O)c2c[nH]c3ccccc23)c1C	PKM2 act 25.1µM
Cc1ccc(CNc2nc3cc(-c4ccccc4)sc3c(=O)n2C)c(C)c1	none (no result: PKM2 act)
CCN1/C(=C/c2ccc3cc(C)cc(C)c3[n+]2CC)Sc2cc(C)ccc21	none
CCOC(=O)C1CC2=C(CCCC2=O)NC1=O (configuration not stated)	none (no result: PKM2 act)
C[C@@H]1CC[C@@]23COC(=O)C2=CCC[C@@H]3[C@@]1(C)CC/C(=C/CO)CO	none (no result: PKM2 act)
COc1ccc(Cc2nnc(SCC(=O)c3ccc4c(c3)OCO4)o2)cc1	none (no result: PKM2 act)
C[C@H]1CN([C@@H](C)CO)C(=O)CCCn2nncc2CO[C@@H]1CN(C)Cc1ccccc1C(F)(F)F	none (no result: PKM2 act)
COc1ccc(N2C(=O)CC(Sc3ccccc3C(=O)O)C2=O)c([N+](=O)[O-])c1 (configuration not stated)	PKM2 act 20µM
CCn1cc(Br)c(C(=O)NC(C)c2ccccc2)n1 (configuration not stated)	IL-2 act 71.7
Cc1ccc(N2C(=O)c3cccc4c(N)ccc(c34)C2=O)c2cccnc12	EPAC2 ag 100µM, IL-2 act 317, EPAC1 ag inconclusive
CCOc1ccc(OCCC(=O)N2CCc3cc(OC)c(OC)cc3C2)cc1	none
Cc1cc(-c2ccccc2)c2c3c(c(-c4ccccc4)n2n1)c(=O)n(C)c(=O)n3C	IL-2 act 70
CC(=O)N1CC(=O)N=C1SCC(=O)Nc1nc(C)c(-c2ccccc2)s1	PKM2 act 20µM
Cn1c(=O)n(C)c2cc(NC(=O)c3ccccc3[N+](=O)[O-])c(Br)cc21	EPAC1 antagonist inconclusive, PKM2 act 7.94µM
COc1cc2cc(Oc3ccc4ccc(=O)oc4c3)c(=O)oc2cc1O	EPAC1 antagonist 50µM, EPAC1 ag 79µM
CCCCc1c(-c2ccccc2F)ncn1CCc1ccccc1OC	EPAC2 antag 42µM (no result: PKM2 act)
Clc1cccc(Cl)c1CNC1CCCC1	IL-2 act 104
Oc1ccc2ccccc2c1C=NC12CN3CCN(CN(C3)C1)C2	EPAC1 antagonist 79.4µM, EPAC2 antag inconclusive
COc1ccccc1NC(=O)NCC1(N(C)C)CCCCC1	none (no result: PKM2 act)
CN(C)c1ccc(C(=O)/C=C/c2ccc(Br)cc2)cc1	EPAC2 ag 100µM
O=C(c1ccco1)N1N=C2CCCCCC2C1(O)C(F)(F)F (configuration not stated)	EPAC2 antag 79µM
CN(C)c1nc(OCCNC(=O)Nc2ccccc2)nc(N2CCCCC2)n1	none
Cn1c(=O)c2c(nc(SCC(=O)Nc3ccccc3)n2C)n(C)c1=O	none
Cn1cccc1/C=C1\SC(=O)N(c2ccc(O)cc2)C1=O	IL-2 act 50.7
CCOc1ccc(Cl)cc1-c1cc(C(=O)Nc2ccc(Br)cc2)[nH]n1	EPAC1 antagonist inconclusive (no result: PKM2 act)
CS(=O)(=O)c1ccc2nc(NC(=O)C3CCCO3)sc2c1 (configuration not stated)	none
CCCN(C(=O)c1cc2c(s1)CCC2)c1c(N)n(Cc2ccccc2)c(=O)[nH]c1=O	PKM2 act 22.4µM
C[C@@H]1COC(=O)CCC/C=C\C[C@@H](CC(=O)N(CCO)Cc2ccccc2)C(=O)N1	none (no result: PKM2 act)
O=c1c(-c2c(O)cc(O)c3c(=O)cc(-c4ccc(O)cc4)oc23)c(-c2ccc(O)cc2)oc2cc(O)cc(O)c12	EPAC1 antagonist 56.2µM, PKM2 act inconclusive
